The panel holds about 79,000 compounds, 15% with a hit somewhere; the sample as a whole holds those more often. Unmarked numbers belong to inactive results. The source made the active and inactive calls. No stated cut-off is given here; in the data, active means growth inhibition above about 70%; inactive means the rest.
test: NCI Yeast Anticancer Drug Screen. Data for the cln2 rad14 strain (AID 165);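 further: 0% = growth equal to vehicle treated cultures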; settings: S. cerevisiae cln2 rad14 strain, at 50.0 µM (retest, dose inferred, filed as 5.0), stronger effect = higher value
Outline: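 Relative to vehicle controls, growth inhibition of compound-treated cln2 rad14 yeast was recorded.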

SMILES | growth inhibition
Clc1cc2n[nH]nc2c(Cl)c1Cl | 65%
NSc1ccc(N)s1 | 6%
O=C1C2=C(CCCC2)C(=O)C(Cl)C1Cl (configuration not stated) | 99% (active)
O=C(COc1ccc2ccccc2c1)NC1c2ccccc2Oc2ccccc21 | 94% (active)
COc1ccc(-c2cc(-c3ccco3)c(C#N)c(=S)n2C2OC(CO)C(O)C(O)C2O)cc1 (configuration not stated) | 16%
Clc1cccc(Cl)c1C(Nc1nncs1)Nc1nncs1 | 42%
COC([C@@H](OC(=O)c1ccccc1)[C@H](OC(=O)c1ccccc1)C(O)COC(=O)c1ccccc1)n1cc(C)c(=O)[nH]c1=O (some centres not stated) | 57%
C1=C(c2c(-c3ccccc3)[nH]c3ccccc23)Cc2ccccc21 | 93% (active)
CC12C(=O)OC(=O)C1C1c3ccccc3C2c2ccccc21 (configuration not stated) | 95% (active)
O=C(N/C(=C\c1ccc(/C=C(\NC(=O)c2ccccc2)c2nc3ccccc3s2)cc1)c1nc2ccccc2s1)c1ccccc1 | 38%
COS(=O)c1cc(Cl)cc(Cl)c1OC(=O)CSSCC(=O)Oc1c(Cl)cc(Cl)cc1S(=O)OC (configuration not stated) | 98% (active)
COc1cc2c3c(c4ccc(OC)c(OC)c4c2cc1OC)CN1CCC[C@@H]1C3 | 92% (active)
N#CSC#CCCC#CSC#N | 99% (active)
Nc1nc(-c2ccc(Cl)cc2)c(N=Nc2ccc(Br)cc2)s1 | 89% (active)
CC(=O)C(C(C)=O)C1C=CC=CC=C1 | 77% (active)
CCCCN(C(=O)c1ccccc1)C1CCC(=O)c2[nH]c3ccccc3c21 (configuration not stated) | -1%
S=C(Nc1ccc(Cl)c(Cl)c1)N1c2ccccc2-n2cccc2C1c1cccnc1 (configuration not stated) | 94% (active)
